# Bioassay records (PubChem BioAssay)
# NS1 function inh: inhibitors of influenza NS1 protein function; Potency, µM (top dose mostly 46.1 µM); hit rate 0.4% among 270,000; AID 2326; calls by dose curve; further: actives are rising curves; nearly all actives have a fitted effect of over 50% in size
#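 S. cerevisiae expressing influenza A NS1, grown in glucose, washed, then diluted 1:100 into pH 6.0 -URA galactose medium with 23 nl compound. Growth recovery read as OD600; NS1-free strain serves as control.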
# SARS PLpro yeast: inhibitors of SARS-CoV papain-like protease in yeast; hit rate 0.19% among 330,000; S. cerevisiae expressing SARS-CoV PLpro, growth rescue; Potency, µM (series often up to 32.9 µM), hits mostly activators; calls by dose curve; further: nearly all actives have a fitted effect of over 55% in size
# AMA1 RON2 block: disrupts binding of P. falciparum AMA1 to RON2; AID 720542; hit rate 0.2% among 360,000; AlphaScreen AMA1-biotinylated RON2 peptide binding; Potency, µM (series often up to 58.2 µM), most hits filed as inhibitors; further: nearly all actives have a fitted effect of over 45% in size
#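 AMA1 (3D7) with his tag at 25 nM final met compounds first, then biotinylated RON2 peptide at 25 nM; detection used donor plus acceptor beads, 10 µg/mL apiece, read by AlphaScreen after 30 min at room temperature.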
# Pf growth 48h: inhibits P. falciparum growth in the first generation, 48 h. P. falciparum luciferase growth in erythrocytes, 48 h. Potency, µM (highest dose often 28.7 µM), hits mostly inhibitors. hit rate 5.9% among 310,000
#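 Parasite viability was followed by luminescence of a genomically integrated firefly luciferase. Cultures held 0.1% parasitemia at 2% hematocrit (final), incubated under 5% CO2 at 37 C.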
# HCV inhibitor: HCV inhibition. AID 651820. hit rate 3.4% among 340,000. Potency, µM (top dose mostly 41.8 µM), hits mostly inhibitors. Huh7.5.1 HCVcc-Cre infection, luciferase reporter, 44 h
#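 After 44 h co-culture of compound, cells and HCVcc-Cre (~0.5 moi), substrate is added for 15 min at room temperature and luciferase measured over 15 sec. Cells were seeded at 1,000/well and pre-cultured 4 h.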
# Pf growth 96h: inhibits malaria parasite growth, 96 h. P. falciparum luciferase reporter growth, 96 h. hit rate 6.9% among 320,000. AID 504834. Potency, µM (titrated, usually from 28.7 µM), actives largely listed as inhibitors
#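 Erythrocytes infected with luciferase-expressing P. falciparum were dispensed at 2% hematocrit and 0.05% parasitemia (final), then incubated with compounds 96 hours at 37 C in 5% CO2. Luminescence after detection reagent addition reported growth.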
# A number is an active result; i = inactive; ? = inconclusive; nt = not tested or not shown; [ ] = another dose, or the depositor's remark. Most compounds without a hit are left out; they make up all but 12% or so of the library. Unless noted, the call rests on the fitted dose curve; in most records, active means well fitted curve in the direction sought with a large enough effect; inconclusive means small, poorly fitted or top-dose-only effect, or another doubt; inactive means no such curve, though single readings can be large; an effect the other way counts as inactive or inconclusive.
SMILES,NS1 function inh,SARS PLpro yeast,AMA1 RON2 block,Pf growth 48h,HCV inhibitor,Pf growth 96h
COc1cccc(-n2c(SCC(=O)Nc3sc4c(c3C(N)=O)CCC4)nc3ccccc3c2=O)c1,i,i,i,4.1µM,?,i
CCN(CC)Cc1nc2c(c(=O)[nH]1)C1(CCCC1)Cc1ccccc1-2,i,i,i,?,?,12µM
CCOC(=O)c1c(C)[nH]c(C2=NNC(=NC3CC3)SC2)c1C,nt,i,i,i,?,i
C[C@@H](NC(=O)c1[nH]cnc1C(=O)Nc1ccon1)c1ccccc1,nt,i,i,?,i,?
CCn1c(CNC(=O)c2cccnc2)cc2ccccc21,?,i,i,i,i,i
Cc1ccc(C(=O)Nc2ccc(S(=O)(=O)NC3=NCCCCC3)cc2)c(C)c1,nt,i,i,i,?,?
C[C@H]1C[C@@H]2[C@H]3CCC4=CC(=O)C=C[C@@]4(C)[C@@]3(Cl)[C@@H](O)C[C@]2(C)[C@]1(OC(=O)c1ccco1)C(=O)CCl,nt,nt,nt,4.5µM,nt,2µM
CCCCCCCC(=O)Nc1cc(C(=O)NCCC)ccc1N1CCC2(CC1)CC(c1ccccc1)=NO2,i,i,i,?,i,7.4µM
NC(N)=NC(N)=Nc1ccc(S(N)(=O)=O)cc1,i,nt,nt,nt,nt,nt
Cc1ccsc1/C=N/NC(=S)NCc1ccccc1,nt,i,i,2.9µM,?,i
CC(NC(=O)c1ccccc1)C(=O)NNC(=O)c1ccccc1Cl (centres undefined),nt,i,i,i,i,i
O=C(CSc1nnc(-c2ccccn2)n1Cc1ccccc1)NC1CCCC1,i,i,i,8.3µM,i,?
COc1ccc(NCC(=O)N/N=C/C=C\c2ccccc2)cc1,i,i,i,i,i,2.6µM
Cc1ccccc1NC(=O)COc1ccc2oc(=O)cc(C)c2c1,i,i,i,i,i,i
CN(C)C(=O)c1ccccc1NC(=O)Cc1cccc2ccccc12,i,i,i,i,i,i
CCCCCCCC(=O)Nc1cc(C(=O)NCc2ccc(C)cc2)ccc1N1CCC2(CC1)CC(c1cccc(Br)c1)=NO2,nt,i,i,i,i,i
CCOc1ccc(/C=N/NC(=O)c2nnn(-c3nonc3N)c2CN(C)C2CCCCC2)cc1,i,i,i,?,i,i
CC(C)CNC(=O)c1oc2ccccc2c1COc1ccccc1,i,i,i,12µM,i,10µM
NS(=O)(=O)c1ccccc1,i,i,i,?,i,i
Cc1ccn2c(C(C)O)nnc2c1 (centres undefined),nt,nt,i,nt,nt,nt
COc1ccc2c(c1)OC[C@H]1[C@H]2N2C(=O)CN(CCc3c[nH]c4ccccc34)C(=O)[C@@]2(C)[C@H]1c1ccccc1,nt,i,i,12µM,?,4.7µM
COc1cccc(CN2CCCC(C(=O)N3CCCCC3)C2)c1 (centres undefined),i,i,i,i,i,i
CC1CCN(C(=O)COC(=O)Cc2ccc(Br)cc2)CC1,i,i,i,i,i,i
Cc1ccc(NC(=O)C(C)OC(=O)c2cc(=O)[nH]c3ccccc23)cc1S(=O)(=O)N1CCOCC1 (centres undefined),nt,nt,i[11.6 µM],nt,?,nt
C=CCN(C(=O)c1csnn1)C(C(=O)NC1CCCC1)c1ccccc1F (centres undefined),i,i,i,i,i,i
SMILES,NS1 function inh,SARS PLpro yeast,AMA1 RON2 block,Pf growth 48h,HCV inhibitor,Pf growth 96h
O=[N+]([O-])c1ccc(Nc2nc(NCCO)nc(N3CCCC3)n2)cc1,nt,i,i,?,?,i[5.75 µM]
COc1ccc(C(CNC(=O)c2cc3ccccc3cc2OC)N2CCCC2)cc1 (centres undefined),i,i,i,nt,?,4.1µM
CCOC(=O)c1c(S(=O)(=O)Nc2ccc(C)cn2)c(C)n(C)c1C,i,i,i,i,i,10.4µM
Cc1ccc(C(C)C)cc2c(C)ccc1-2,nt,nt,i,i,35.5µM,?
COc1ccc(NC(=O)CN2C(=O)NC3(CCCCCC3)C2=O)cc1Cl,nt,i,i,nt,25µM,nt
CCc1cc2c(NCC3CCCO3)ncnc2s1 (centres undefined),i,i,i,i,?,i
CCCCN(CCCC)CCCNC(=O)Cn1cc2c(n1)-c1c(oc(C(=O)N3CCCC3)c1C)CC2,i,i,i,12µM,i,?
CCOc1ccc(NC(=O)CN(C)C(=O)c2c(-c3c(F)cccc3Cl)noc2C)cc1OCC,nt,i,i,?,?,1µM
O=[N+]([O-])c1ccc([C@@H](Nc2ccccc2)c2ccc3cccnc3c2O)cc1,i,nt,nt,nt,nt,nt
O=C(Nc1ccccc1C(=O)Nc1nnc(C(F)(F)F)s1)c1ccccc1Cl,i,i,i,?,11µM,4.7µM
Cc1ccc(C(=O)OCCc2sc[n+](Cc3ccccc3)c2C)cc1,i,i,i,1.5µM,i,1µM
COc1ccc(NS(=O)(=O)c2ccc(C(=O)N3CCCCCC3)cc2)cc1,nt,i,i,nt,14.1µM,nt
O=C(NCCc1ccccc1)C1CCN(S(=O)(=O)c2cccnc2)CC1,i,i,i,nt,i,7.4µM
COc1ccc2nc(C)cc(N3CCN(S(=O)(=O)c4ccccc4F)CC3)c2c1,nt,i,i,?,7.1µM,9.3µM
C[C@H](CO)N1C[C@H](C)[C@@H](CN(C)CC2CCCCC2)Oc2c(NC(=O)Cc3ccccc3)cccc2C1=O,nt,i,i,nt,?,nt
CC(C)OC(=O)c1ccc(NC(=O)Cn2c(-c3nonc3N)nc3ccccc32)cc1,i,i,i,10.4µM,i,8.28µM
COc1ccc(-n2c(SCC(=O)Nc3ccc(Br)cc3)nc(O)cc2=O)cc1,i,i,i,?,i,i
CCCCC1=NC2(CCCC2)C(=O)N1Cc1ccc(-c2ccccc2-c2nn[nH]n2)cc1,nt,i,nt,?,nt,?
CCOC(=O)c1cnc2ccc(Cl)cc2c1NCCN(C)C,i,i,i,?,i,4.7µM
CCn1cc(C(=O)N2CCN(c3ccccc3F)CC2)c(=O)c2ccc(C)nc21,i,i,i,i,i,i
O=C(Nc1ccccc1C(=O)Nc1ccc(Br)cn1)c1ccccc1Cl,nt,i,i,?,13µM,?
O=C(Nc1ccccc1Cl)c1cc(=O)c2ccccc2o1,i,i,i,i,i,11.7µM
CCOc1ccc(CCN2C(=S)N([C@@H](Cc3ccccc3)CN3CCC[C@@H]3CN3C(=S)NC[C@@H]3Cc3ccc(O)cc3)C[C@@H]2CC(C)C)cc1,nt,nt,i,nt,nt,nt
CC[C@@]12C(=O)N(c3ccc(C)cc3)C(=O)N1[C@H](c1cccc(C)c1)[C@@H]1C(=O)N(Cc3ccccc3)C(=O)[C@@H]12,nt,i,i,?,i,?
CCc1cc(=O)oc2c3c(cc(OCC(=O)NCc4ccco4)c12)OC(C)(C)CC3,i,i,i,i,1.3µM,?
Cc1ccc(S(=O)(=O)N(C)C)cc1NC(=O)c1cc(S(=O)(=O)N2CCCCC2)ccc1N1CCOCC1,nt,i,i,i,?,?
CC(=O)N1c2ccc(S(=O)(=O)NCC3CCC(C(=O)NC4CCCCC4)CC3)cc2CC1C (centres undefined),i,i,i,i,i,?
C/C=C(/C(=C/C)c1ccc(O)cc1)c1ccc(O)cc1,i,i,i,i,i[8.37 µM],?
Cc1cc(NC(=O)c2c(-c3c(Cl)cccc3Cl)noc2C)n(C)n1,i,i,i,i,i,?
CC(C)c1ccc(NC(=O)C2(C)Cc3c(-c4cccc(C(F)(F)F)c4)ccnc3O2)cc1 (centres undefined),nt,nt,i,nt,nt,nt
